Assay results reported in PubChem BioAssay AID1159580 (chemical genetic matrix, 2015).
In all, about 5,500 compounds went through this assay and about 2,000 (36%) were called active. Roughly 18% stayed inconclusive and do not appear here. Cut-off read from the data, not from the text of the source: active = normalized growth mostly below about 0.91 (no sharp cut-off); inconclusive = no clear call, values can overlap the other calls; inactive = mostly above about 0.92. This is one part of the list.

Assay: chemical genetic growth profiling, strain panel (AID 1159580);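 note: tested at 20 µM; growth read once vehicle control cultures reached saturation at 30 °C; 1 = growth at the plate median or of vehicle wells; lower values mean less growth of the strain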
Conditions: growth OD

Measured: normalized growth

CC(=O)O[C@@H]1CC2C(C)(C)[C@H](O)CC[C@]2(C)C2CC[C@@]3(C)[C@H](c4ccoc4)OC(=O)C4OC43[C@@]21C (some centres not stated)
inactive: S. cerevisiae deletion strains, locus YJR066W, strain TOR1, active compounds read low 1 | S. cerevisiae deletion strains, locus YJR075W, strain HOC1, active compounds read low 1 | S. cerevisiae deletion strains, locus YKL009W, strain mrt4, active compounds read low 0.963 | S. cerevisiae deletion strains, locus YKL068W, active compounds read low 0.991 | S. cerevisiae deletion strains, locus YKL085W, strain MDH1 (second series), active compounds read low 0.99 | S. cerevisiae deletion strains, locus YKL085W, strain MDH1, active compounds read low 0.99 | S. cerevisiae deletion strains, locus YKL160W, strain elf1, active compounds read low 0.989 | S. cerevisiae deletion strains, locus YKR001C, strain vps1, active compounds read low 0.969 | S. cerevisiae deletion strains, locus YKR026C, strain gcn3, active compounds read low 0.992 | S. cerevisiae deletion strains, locus YKR091W, strain srl3, active compounds read low 1.01 | S. cerevisiae deletion strains, locus YLL001W, strain dnm1, active compounds read low 1.03 | S. cerevisiae deletion strains, locus YLL026W, active compounds read low 1.01 | S. cerevisiae deletion strains, locus YLL041C, strain sdh2, active compounds read low 1.01 | S. cerevisiae deletion strains, locus YLR027C, strain aat2, active compounds read low 1.01 | S. cerevisiae deletion strains, locus YLR039C, strain RIC1, active compounds read low 1.01 | S. cerevisiae deletion strains, locus YLR058C, strain SHM2, active compounds read low 1 | S. cerevisiae deletion strains, locus YLR102C, strain apc9, active compounds read low 0.989 | S. cerevisiae deletion strains, locus YLR113W, strain HOG1, active compounds read low 1.08 | S. cerevisiae deletion strains, locus YLR221C, strain rsa3, active compounds read low 1.02 | S. cerevisiae deletion strains, locus YLR258W, strain gsy2, active compounds read low 1.02 | S. cerevisiae deletion strains, locus YLR262C, strain YPT6 (second series), active compounds read low 1 | S. cerevisiae deletion strains, locus YLR262C, strain YPT6, active compounds read low 1.05 | S. cerevisiae deletion strains, locus YLR268W, strain sec22, active compounds read low 0.984 | S. cerevisiae deletion strains, locus YLR320W, strain mms22, active compounds read low 1.03 | S. cerevisiae deletion strains, locus YLR342W, strain FKS1 (second series), active compounds read low 1.06 | S. cerevisiae deletion strains, locus YLR342W, strain FKS1, active compounds read low 1.01 | S. cerevisiae deletion strains, locus YLR357W, strain rsc2, active compounds read low 1.03 | S. cerevisiae deletion strains, locus YLR370C, strain arc18, active compounds read low 1.01 | S. cerevisiae deletion strains, locus YLR371W, strain rom2, active compounds read low 0.975 | S. cerevisiae deletion strains, locus YLR384C, strain iki3, active compounds read low 1.02 | S. cerevisiae deletion strains, locus YLR418C, strain cdc73, active compounds read low 0.984 | S. cerevisiae deletion strains, locus YML016C, strain PPZ1, active compounds read low 0.982 | S. cerevisiae deletion strains, locus YML032C, strain rad52, active compounds read low 0.975 | S. cerevisiae deletion strains, locus YML120C, strain ndi1, active compounds read low 1.03 | S. cerevisiae deletion strains, locus YML124C, strain tub3, active compounds read low 0.988 | S. cerevisiae deletion strains, locus YMR058W, strain fet3, active compounds read low 1.03 | S. cerevisiae deletion strains, locus YMR078C, strain ctf18, active compounds read low 0.972 | S. cerevisiae deletion strains, locus YMR125W, strain sto1, active compounds read low 1 | S. cerevisiae deletion strains, locus YMR129W, active compounds read low 1 | S. cerevisiae deletion strains, locus YMR205C, strain PFK2, active compounds read low 1.04 | S. cerevisiae deletion strains, locus YMR223W, strain ubp8, active compounds read low 0.995 | S. cerevisiae deletion strains, locus YMR231W, strain pep5, active compounds read low 1.01 | S. cerevisiae deletion strains, locus YMR307W, strain GAS1, active compounds read low 0.977 | S. cerevisiae deletion strains, locus YNL067W, strain RPL9B, active compounds read low 1.02 | S. cerevisiae deletion strains, locus YNL071W, strain lat1, active compounds read low 0.994 | S. cerevisiae deletion strains, locus YNL128W, strain TEP1, active compounds read low 0.975 | S. cerevisiae deletion strains, locus YNL153C, strain GIM3, active compounds read low 1.01 | S. cerevisiae deletion strains, locus YNL183C, strain NPR1, active compounds read low 1.01 | S. cerevisiae deletion strains, locus YNL209W, strain ssb2, active compounds read low 1.01 | S. cerevisiae deletion strains, locus YNL233W, strain BNI4, active compounds read low 1.04 | S. cerevisiae deletion strains, locus YNL248C, strain rpa49, active compounds read low 0.979 | S. cerevisiae deletion strains, locus YNL250W, strain rad50, active compounds read low 1 | S. cerevisiae deletion strains, locus YNL271C, strain bni1, active compounds read low 0.991 | S. cerevisiae deletion strains, locus YNL298W, strain CLA4, active compounds read low 0.992 | S. cerevisiae deletion strains, locus YNL307C, strain MCK1, active compounds read low 0.995 | S. cerevisiae deletion strains, locus YNL322C, strain KRE1 (second series), active compounds read low 1.01 | S. cerevisiae deletion strains, locus YNL322C, strain KRE1, active compounds read low 1.01 | S. cerevisiae deletion strains, locus YNR049C, strain mso1, active compounds read low 1.01 | S. cerevisiae deletion strains, locus YNR052C, strain pop2, active compounds read low 0.997 | S. cerevisiae deletion strains, locus YOL012C, strain htz1 1.17 | S. cerevisiae deletion strains, locus YOL147C, strain pex11, active compounds read low 0.992 | S. cerevisiae deletion strains, locus YOR001W, strain rrp6, active compounds read low 0.994 | S. cerevisiae deletion strains, locus YOR061W, strain CKA2, active compounds read low 0.94 | S. cerevisiae deletion strains, locus YOR069W, strain VPS5, active compounds read low 1 | S. cerevisiae deletion strains, locus YOR070C, strain gyp1, active compounds read low 1.01 | S. cerevisiae deletion strains, locus YOR080W, strain dia2, active compounds read low 1.01 | S. cerevisiae deletion strains, locus YOR083W, strain WHI5, active compounds read low 0.979 | S. cerevisiae deletion strains, locus YOR106W, strain vam3, active compounds read low 1 | S. cerevisiae deletion strains, locus YOR136W, strain idh2, active compounds read low 0.998 | S. cerevisiae deletion strains, locus YOR144C, strain elg1, active compounds read low 0.984 | S. cerevisiae deletion strains, locus YOR184W, strain ser1, active compounds read low 0.975 | S. cerevisiae deletion strains, locus YOR231W, strain MKK1, active compounds read low 1.09 | S. cerevisiae deletion strains, locus YOR265W, strain rbl2, active compounds read low 1.01 | S. cerevisiae deletion strains, locus YOR270C, strain vph1, active compounds read low 0.912 | S. cerevisiae deletion strains, locus YOR290C, strain snf2, active compounds read low 0.985 | S. cerevisiae deletion strains, locus YOR316C, strain cot1, active compounds read low 0.977 | S. cerevisiae deletion strains, locus YPL051W, strain arl3, active compounds read low 1 | S. cerevisiae deletion strains, locus YPL078C, strain atp4, active compounds read low 0.973 | S. cerevisiae deletion strains, locus YPL106C, strain sse1, active compounds read low 1.03 | S. cerevisiae deletion strains, locus YPL240C, strain hsp82, active compounds read low 1 | S. cerevisiae deletion strains, locus YPL256C, strain CLN2, active compounds read low 1.08 | S. cerevisiae deletion strains, locus YPR119W, strain clb2, active compounds read low 0.992 | S. cerevisiae deletion strains, locus YPR141C, strain kar3, active compounds read low 0.962 | S. cerevisiae deletion strains, locus YPR163C, strain tif3, active compounds read low 0.984 | S. cerevisiae deletion strains, locus YPR167C, strain met16, active compounds read low 0.998 | S. cerevisiae deletion strains, strain wtn01, active compounds read low 0.959 | S. cerevisiae strains, strain wild type, active compounds read low 1
